Experimental findings from PubChem BioAssay AID1851 (National Center for Advancing Translational Sciences (NCATS), 2009) are described below.

Molecules are shown by their SMILES. In all, about 16,000 compounds went through this assay and about 2,600 (16%) were called active. Inconclusive results (about 20%) are left out. Calls follow the shape of the dose curve; as a rule, active = well fitted curve in the direction sought with a large enough effect; inconclusive = small, poorly fitted or top-dose-only effect, or effect the other way; inactive = no such curve, though single readings can be large or run the other way. Only a sample is shown.
% is scaled to controls: 0 for no effect and ±100 for the full control effect.

Chain of Cytochrome P450 2D6 (Homo sapiens) (P10635 whole entry, looked up): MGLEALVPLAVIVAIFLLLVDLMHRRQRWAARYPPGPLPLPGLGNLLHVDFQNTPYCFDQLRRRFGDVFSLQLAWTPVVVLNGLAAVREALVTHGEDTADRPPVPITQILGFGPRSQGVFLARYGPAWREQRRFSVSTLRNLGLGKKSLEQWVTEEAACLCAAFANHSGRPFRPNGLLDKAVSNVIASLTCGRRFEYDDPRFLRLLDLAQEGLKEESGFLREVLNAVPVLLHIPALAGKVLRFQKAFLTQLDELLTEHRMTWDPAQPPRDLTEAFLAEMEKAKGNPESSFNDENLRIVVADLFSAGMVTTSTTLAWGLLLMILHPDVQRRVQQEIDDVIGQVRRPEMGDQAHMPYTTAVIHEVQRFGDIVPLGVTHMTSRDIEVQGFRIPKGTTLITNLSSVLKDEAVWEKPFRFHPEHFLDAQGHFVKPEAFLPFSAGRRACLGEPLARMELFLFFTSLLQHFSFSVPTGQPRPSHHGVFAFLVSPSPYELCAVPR

The assay addresses Cytochrome P450 2D6 (Homo sapiens) (UniProt P10635). In words: Cytochrome panel assay with activity outcomes. Particulars: recombinant CYP, pro-luciferin dealkylation, luminescence, p450-cyp2d6; series mostly up to 57.1 µM; activity, negative = inhibition: at the top concentration.
`Cc1ccc(/C(O)=C2/C(=O)C(=O)N(CCCn3ccnc3)C2c2ccccn2)cc1` (stereo not given): the “activity, negative = inhibition” value was -9.78% (inactive).

`COCCn1c(=O)c(-c2cn(C)c3ccccc23)nc2cnc(N3CCNCC3)nc21`: the “activity, negative = inhibition” value was -5.08% (inactive).

Turning to `O=C(Nc1ccc(Nc2ccc3c(c2)C(=O)c2ccccc2C3=O)c2c1C(=O)c1ccccc1C2=O)c1ccccc1`, the activity, negative = inhibition was -5.75% [at 11.4 µM] (inactive).

Regarding `COc1ccccc1CN1CCC2(CC1)CCN(C(=O)c1ccco1)CC2`, the AC50 is 12600 nM (active).

For `N[C@H](CCC(=O)NCS(=O)(=O)O)C(=O)O`, the “activity, negative = inhibition” value is 4.98% (inactive). Turning to `O=[N+]([O-])c1ccc(/C=N/n2c(COc3ccccc3)n[nH]c2=S)cc1`, the “activity, negative = inhibition” value is -10.7% (inactive).

`CSc1nnnc2ccccc12`: the “activity, negative = inhibition” value was 0.441% [at 11.4 µM] (inactive).

Regarding `CC(=O)N1CCc2cc(Br)cc(S(=O)(=O)N3CCN(C(=O)c4ccco4)CC3)c21`, the “activity, negative = inhibition” value was 11.4% (inactive).

`CC(C)(C)NC(=O)NC(=O)CSc1nnc2ccccn12`: the “activity, negative = inhibition” value was -0.138% (inactive).

In the case of `COC(=O)[C@H](CCSC)NC(=O)C/C=C\[C@@H](C)[C@@H](CO)OC`, the “activity, negative = inhibition” value was 8.79% [at 11.4 µM] (inactive).

For the compound `Cc1nn(CC(O)COc2ccc3c(c2)CCC3)c(C)c1Br` (stereo not given), the “activity, negative = inhibition” value is -17% (inactive).

Take `CCOc1c2ccc(C(=O)NCCc3cccs3)cc2nn1CC`: the AC50 is 2240 nM (active).

`N#C/C(=C\c1cn[nH]c1-c1ccccc1)C(=O)NC1CCCCCC1`: the AC50 is 28200 nM (active).

Regarding `CCC/C=C(\CCC)C(NC(=O)Oc1ccc(F)cc1)c1ccc(C(=O)OC)cc1` (stereo not given), the “activity, negative = inhibition” value is -20.4% (inactive).

With `Nc1ncncc1-c1ccc([N+](=O)[O-])cc1`, the “activity, negative = inhibition” value is 9.87% (inactive).

Take `CCOC(=O)c1ccc(OC(=O)CCCCCN=C(N)N)cc1`: the AC50 was 316 nM (active).

On to `O=C(NCCc1ccccc1)N1c2ccccc2Sc2ccccc21`, for which the AC50 is 20000 nM (active).

In the case of `Cc1nc2nc[nH]n2c(=O)c1NC(=O)CC12CC3CC(CC(C3)C1)C2`, the “activity, negative = inhibition” value was 6.11% (inactive).

In the case of `O=S(=O)(N/N=C\c1cn(-c2ccccc2)nc1-c1ccccc1)c1ccccc1`, the AC50 is 112 nM (active).

As for `Oc1c(CN2CCCCC2)cc(Br)c2cccnc12`, the AC50 was 7940 nM (active).

`Cc1ccc(/C=N/n2cnnc2)s1`: the “activity, negative = inhibition” value was -11.6% (inactive).

For the compound `CCCCOC(=O)Nc1nc2ccccc2s1`, the “activity, negative = inhibition” value is -9.05% (inactive).

For the compound `Cc1ccc(S(=O)(=O)O[C@H]2C[C@@H](C(C)(C)C)CC[C@@H]2c2ccccc2)cc1`, the “activity, negative = inhibition” value was -9.43% [at 11.4 µM] (inactive).

Consider `C=CCn1c(NCc2ccccc2)nc2ccccc21`, for which the AC50 is 398 nM (active).

For `CC(C)n1c(O)c(/C=C2\C=Nc3ccccc32)sc1=Nc1ccccc1`, the “activity, negative = inhibition” value is -18% (inactive).

On to `Cc1ccc(CNc2nc(N)c([N+](=O)[O-])c(Nc3ccc(F)cc3)n2)cc1`, for which the “activity, negative = inhibition” value is 7.21% (inactive).

Take `O=c1[nH]c2cc(Cl)ccc2c(O)c1-c1ccc(Oc2ccccc2)cc1`: the “activity, negative = inhibition” value was -10.3% (inactive).

Take `CCCNC(=O)OC[C@@H]1O[C@H](CCO/N=C\[C@@H](C)[C@H](OCc2ccccc2)C(C)C)C=C[C@@H]1Oc1ccc(OC)cc1`: the activity, negative = inhibition is -8.99% [at 11.4 µM] (inactive).

As for `CC(C)CN(Cc1c(O)ccc2c3c(c(=O)oc12)CCC3)CC(C)C`, the AC50 is 224 nM (active).

Consider `NC(=O)C[C@H](N)C(N)=O`, for which the activity, negative = inhibition was -0.87% [at 11.4 µM] (inactive).

`CC(C)COP(=O)(OCC(C)C)C(O)c1ccccc1F` (stereo not given): the “activity, negative = inhibition” value is -0.495% (inactive).

As to `O=C1[C@H]2[C@H]3[C@H](O)[C@H](O)C/C(=N/OC[C@@H](O)COCc4ccco4)[C@H]3CC[C@@H]2C(=O)N1Cc1ccc2c(c1)OCO2`, the activity, negative = inhibition was 3.67% [at 11.4 µM] (inactive).

Regarding `CN(C)CCNC(=O)Cn1nc(-c2ccc(Cl)cc2)ccc1=O`, the “activity, negative = inhibition” value is -16.6% (inactive).

With `COc1ncc2nc(-c3ccc(Cl)cc3)c(=O)n(-c3ccccc3)c2n1`, the “activity, negative = inhibition” value was -2.38% (inactive).

For the compound `O=C(O)c1ccccc1NCn1c(=S)sc2ccccc21`, the activity, negative = inhibition was -8.67% [at 11.4 µM] (inactive).

In the case of `COc1ccccc1/C=C/C=N/N1CCN(Cc2cccc3ccccc23)CC1`, the AC50 was 7940 nM (active).

Consider `COc1cccc2cc(C(=O)CC3(O)C(=O)N(Cc4ccccc4)c4ccccc43)c(=O)oc12` (stereo not given), for which the “activity, negative = inhibition” value was -12.8% (inactive).

Regarding `CC(C)CO/N=C1/C[C@@H](O)[C@@H](O)[C@@H]2[C@@H]3C(=O)N(Cc4ccc5c(c4)OCO5)C(=O)[C@H]3CC[C@@H]12`, the activity, negative = inhibition is -15.9% [at 11.4 µM] (inactive).

On to `CCOc1cc(CNCCc2ccc(S(N)(=O)=O)cc2)cc(Cl)c1OCc1ccccc1`, for which the AC50 was 355 nM (active).

On to `Cc1cccc(CNc2ccnc(-c3cccnc3)n2)c1`, for which the AC50 was 631 nM (active).

For the compound `O=C(c1ccco1)N1CCC2(CC1)CCN(C(c1ccccc1)c1ccccc1)CC2`, the AC50 was 5010 nM (active).

`O=S(=O)(O)c1cc(O)c2c(O)c(N=Nc3cccc4ccccc34)c(S(=O)(=O)O)cc2c1`: the activity, negative = inhibition is -16% [at 11.4 µM] (inactive).

As to `Cc1nc(NS(=O)(=O)c2ccccc2C)c2c3c(sc2n1)CCC3`, the “activity, negative = inhibition” value is -4.47% (inactive).

By AC50 is commonly meant the midpoint of the concentration-response curve, whichever way the signal moves.

For the compound `COc1cccc(OC)c1C(=O)Nc1cc(C)on1`, the “activity, negative = inhibition” value is -25.9% (inactive).

For the compound `Cc1nc2ncnn2c(C)c1CCC(=O)Nc1ccc(S(=O)(=O)N2CCCCCC2)cc1`, the “activity, negative = inhibition” value was -10.7% (inactive).

Regarding `CC(=O)N1CCC2(CCCN(C(=O)Nc3cccc(F)c3)C2)CC1`, the “activity, negative = inhibition” value was -3.24% (inactive).

Regarding `CC(=O)C[C@H](O)[C@@H](NC(=O)OC(C)(C)C)C(C)C`, the activity, negative = inhibition is -3.21% [at 11.4 µM] (inactive).

Take `N[C@@H](CSCc1ccc(I)cc1)C(=O)O`: the activity, negative = inhibition was 3.9% [at 11.4 µM] (inactive).

`COc1ccc(CC(=O)NC(=S)Nc2ccc(S(=O)(=O)NC(C)(C)C)cc2)cc1`: the “activity, negative = inhibition” value is 17.1% (inactive).

Take `c1ccc(CSCCc2ccncc2)cc1`: the AC50 was 1260 nM (active).
